# Results filed as inconclusive are left out. Calls of active or inactive are those of the source. Unless noted, calls follow the shape of the full dose curve.
# How the values were obtained:
# [1] = biological target: Catechol O-methyltransferase (Homo sapiens) (UniProt P21964); test: Confirmatory Screen for Target Class Profiling of Small Molecule Inhibitors of Methyltransferases (AID 1745852); details: MTase-Glo luminescence, SAH detection, recombinant enzyme; measured here: COMT max response; stronger effect = lower value; also: potency is read from the fitted curve at half-maximal effect; as to activity change, negative = inhibition: % is scaled to controls: 0 for no effect and ±100 for the full control effect
# [2] = biological target: Guanidinoacetate N-methyltransferase (Homo sapiens) (UniProt Q14353); test: as above; details: MTase-Glo luminescence, SAH detection, recombinant enzyme; activity change, negative = inhibition: at 57.3 µM (top of the series) unless noted; series mostly up to 57.3 µM
# [3] = biological target: Nicotinamide N-methyltransferase (Homo sapiens) (UniProt P40261); test: as above; details: MTase-Glo luminescence, SAH detection, recombinant enzyme; measured here: NNMT max response; stronger effect = lower value
# [4] = biological target: Phenylethanolamine N-methyltransferase (Homo sapiens) (UniProt P11086); test: as above; details: MTase-Glo luminescence, SAH detection, recombinant enzyme; measured here: PNMT max response; stronger effect = lower value
# [5] = NCATS anti-infectives library activity on HEK293 viability as a counter-qHTS vs the C. elegans viability qHTS (AID 1745854; active = well fitted cell-killing curve with a large enough effect; also: % is scaled to controls: 0 for no effect and ±100 for the full control effect); details: HEK293 viability counter-screen; series mostly up to 41.8 µM
# Procedure, shortened: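 Cytotoxicity counter-screen to a worm viability qHTS: CellTiter-Glo luminescence read 10 min after reagent addition. Compounds (final up to 41.7 uM, a 1:5 dilution series) incubated 24 hr at 37C with 1,500 HEK293 cells per well; digitonin control.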
# [6] = qHTS drug screen for cell cycle checkpoint inhibitors in PARPi-resistant BRCA-mutant ovarian cancer cell lines. (AID 1963452); details: PEO1/OlaR viability, CellTiter-Glo luminescence, 96 h, stronger effect = lower value
# Procedure, shortened: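 PEO1, PEO4 and PEO1/OlaR ovarian cancer cells, 600 per well, exposed 96 h at 37C to a dilution series. Viability read by CellTiter-Glo luminescence, normalized to DMSO and empty wells; activity summarized as Z-AUC.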
# Sequence of Phenylethanolamine N-methyltransferase (Homo sapiens) (P11086 whole entry, looked up): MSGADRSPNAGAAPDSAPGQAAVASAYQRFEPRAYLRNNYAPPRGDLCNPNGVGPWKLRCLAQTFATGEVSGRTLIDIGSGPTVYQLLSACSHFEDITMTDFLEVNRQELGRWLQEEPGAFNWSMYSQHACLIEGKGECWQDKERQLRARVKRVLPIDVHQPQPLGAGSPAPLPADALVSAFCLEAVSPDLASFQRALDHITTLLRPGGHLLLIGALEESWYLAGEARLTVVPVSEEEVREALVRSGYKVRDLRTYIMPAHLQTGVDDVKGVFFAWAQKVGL
# Sequence of Catechol O-methyltransferase (Homo sapiens) (P21964 whole entry, looked up): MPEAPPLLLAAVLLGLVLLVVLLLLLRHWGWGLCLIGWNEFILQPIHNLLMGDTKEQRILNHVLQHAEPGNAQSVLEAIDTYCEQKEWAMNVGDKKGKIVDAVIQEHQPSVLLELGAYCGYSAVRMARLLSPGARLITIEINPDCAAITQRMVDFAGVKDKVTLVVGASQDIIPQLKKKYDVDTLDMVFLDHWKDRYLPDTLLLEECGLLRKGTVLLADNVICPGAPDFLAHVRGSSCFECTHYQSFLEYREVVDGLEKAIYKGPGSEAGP
# Sequence of Nicotinamide N-methyltransferase (Homo sapiens) (P40261 whole entry, looked up): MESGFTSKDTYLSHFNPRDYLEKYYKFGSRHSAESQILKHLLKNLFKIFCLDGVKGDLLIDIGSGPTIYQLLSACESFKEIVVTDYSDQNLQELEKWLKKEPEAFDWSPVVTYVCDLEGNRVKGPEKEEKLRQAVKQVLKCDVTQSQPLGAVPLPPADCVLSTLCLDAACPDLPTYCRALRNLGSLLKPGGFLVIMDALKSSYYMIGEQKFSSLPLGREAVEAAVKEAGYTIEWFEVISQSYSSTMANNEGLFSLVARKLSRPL
structure (smiles),measurement,setting,value
Cc1ccc(Cn2c(=O)c3ccccc3n3c(CCC(=O)N4CCC(N5CCCCC5)CC4)nnc23)cc1,activity,[1],-6.25%
same,"activity change, negative = inhibition",[2],-4.42%
same,activity,[3],-14.2%
same,activity,[4],-2.33%
O=C(CC1CCCC1)N1CCC(Nc2cccnc2)C1 (configuration not stated),activity,[1],-11%
same,"activity change, negative = inhibition",[2],-10.5%
same,activity,[3],-14.6%
same,activity,[4],-7.86%
CC(NC(=O)c1ccc2c(=O)nc3c(-c4cccc(F)c4)n[nH]n3c2c1)c1ccc(F)cc1 (configuration not stated),activity,[1],-18.4%
same,Potency,[2],13.6 µM (active)
same,activity,[3],-28.4%
same,activity,[4],-25.5%
Cc1ccc(NS(=O)(=O)c2ccc3c(c2)[C@H]2C=CC[C@H]2[C@@H](c2cccc(Cl)c2)N3)c(C)c1,activity,[1],-11.2%
same,"activity change, negative = inhibition",[2],-14.3%
same,activity,[3],-16.4%
same,activity,[4],-18.5%
CC(=O)Nc1ccc2c(c1)C1C=CCC1C(c1ccccc1F)N2 (configuration not stated),activity,[1],-18.4%
same,Potency,[2],42.9 µM (active)
same,activity,[3],-12.1%
same,activity,[4],-27.7%
COCCCN1C(=O)c2cc3c(OC)ccc(OC)c3n2CC1(C)C(=O)NC1CCCCC1 (configuration not stated),activity,[1],-9.18%
same,"activity change, negative = inhibition",[2],-5.66%
same,activity,[3],-20.2%
same,activity,[4],-10%
Cc1ccc(Cn2c(=O)c3ccccc3n3c(CCC(=O)NCCN4CCCC4)nnc23)cc1,activity,[1],-6.32%
same,"activity change, negative = inhibition",[2],-1.98%
same,activity,[3],-16.1%
same,activity,[4],-2.34%
CC1CC(C)CN(S(=O)(=O)c2ccc3c(c2)oc(=O)n3CC(=O)Nc2ccc(Cl)cc2)C1 (configuration not stated),activity,[1],-4.03%
same,"activity change, negative = inhibition",[2],-1.24%
same,activity,[3],-8.67%
same,activity,[4],-61.6%
CCN(CC)CCNC(=O)CCc1nnc2n(Cc3ccc(Cl)cc3)c(=O)c3ccccc3n12,activity,[1],2.48%
same,"activity change, negative = inhibition",[2],0%
same,activity,[3],-12.4%
same,activity,[4],0%
O=C(Cn1c(=O)oc2cc(S(=O)(=O)N3CCCC3)ccc21)NCCC1=CCCCC1,activity,[1],-0.904%
same,"activity change, negative = inhibition",[2],0.588%
same,activity,[3],1.35%
same,activity,[4],-61.9%
O=C(Cn1c(=O)oc2cc(S(=O)(=O)N3CCCC3)ccc21)Nc1ccc(F)c(Cl)c1,activity,[1],-3.81%
same,"activity change, negative = inhibition",[2],1.53%
same,activity,[3],-2.29%
same,activity,[4],-63.9%
O=C(c1ccc(Cl)cc1)N1CC2(CCN(CC3CC3)CC2)Cc2ccccc21,activity,[1],-9.09%
same,"activity change, negative = inhibition",[2],-2.34%
same,activity,[3],-9.37%
same,activity,[4],-4.04%
CC(C)c1nccn1CCCNC(=O)c1ccc(N2CCCC(CO)C2)nc1 (configuration not stated),activity,[1],2.58%
same,"activity change, negative = inhibition",[2],1.26%
same,activity,[3],6.68%
same,activity,[4],5.49%
CN1C(=O)C(c2ccccc2)CC12CCN(c1ccnc(N)n1)CC2 (configuration not stated),activity,[1],6.59%
same,"activity change, negative = inhibition",[2],9.95%
same,activity,[3],7.63%
same,activity,[4],10.4%
c1ccc(-c2[nH]nc3ncc(-c4cn[nH]c4)nc23)cc1,activity,[1],-73.4%
same,Potency,[2],31.2 µM (active)
same,activity,[3],-59.9%
same,activity,[4],-83.4%
CC1CCCCN1CCNC(=O)Cn1ccc2cc(S(=O)(=O)N3CCCCC3)ccc21 (configuration not stated),activity,[1],0.614%
same,"activity change, negative = inhibition",[2],0%
same,activity,[3],-0.249%
same,activity,[4],-1.89%
COc1cccc(-c2cccc(C(=O)N3C[C@H](CO)C[C@H](CN(C)C)C3)c2)c1,activity,[1],7.14%
same,"activity change, negative = inhibition",[2],2.08%
same,activity,[3],0.542%
same,activity,[4],4.94%
COc1ccc(N2CCN(C(=O)c3cc(NC(C)=O)cc4nc(C)ccc34)CC2)cc1,activity,[1],1.89%
same,"activity change, negative = inhibition",[2],4.56%
same,activity,[3],4.7%
same,activity,[4],7.32%
COc1cc2c(cc1O)NC(=O)CC2c1cn[nH]c1-c1cc(C)ccc1C (configuration not stated),activity,[1],-13.7%
same,"activity change, negative = inhibition",[2],2.11%
same,activity,[3],-6.25%
same,activity,[4],-21.7%
CC1(C(=O)NC2CCCCCC2)Cn2c(c(-n3cccc3)c3ccccc32)C(=O)N1CC1CCCO1 (configuration not stated),activity,[1],4.7%
same,"activity change, negative = inhibition",[2],0.126%
same,activity,[3],-46.9%
same,activity,[4],0%
CC(=O)N1CCC(C(=O)N(CCCN2CCC(Cc3ccc(C(N)=O)cc3)CC2)c2ccc(C)c(Cl)c2)CC1,Potency,[5],inactive
NC(=O)c1cccc2[nH]c(-c3ccc([C@@H]4CCCN4)cc3F)nc12,activity,[1],-9.14%
same,"activity change, negative = inhibition",[2],-8.18%
same,activity,[3],-23.8%
same,activity,[4],-6.69%
same,Potency,[5],inactive
same,Z-AUC,[6],-0.692 (inactive)
same,Z-AUC,[6]; measured here: PEO1 parental Z-AUC,-1.03
same,Z-AUC,[6]; measured here: PEO4 Z-AUC,-0.377
Cc1ccsc1CCNC(=O)Cn1c(=O)oc2cc(S(=O)(=O)N3CCCC3)ccc21,activity,[1],-8.14%
same,"activity change, negative = inhibition",[2],-1.17%
same,activity,[3],-5.53%
same,activity,[4],-81.8%
COc1ccccc1N1CCN(S(=O)(=O)c2cccc3c2C(=O)c2ccccc2C3=O)CC1,activity,[1],-3.23%
same,"activity change, negative = inhibition",[2],2.86%
same,activity,[3],-1.31%
same,activity,[4],-8.85%

# — PubChem BioAssay (NCATS)
